The list is not random: actives were taken first. Their share in the collection is about 2.1%.
HDAC3 inh: HDAC3 deacetylase inhibitors, primary screen, biochemical, fluorescence, cell-free homogeneous; recombinant HDAC3, fluorogenic peptide/trypsin coupled; Histone deacetylase 3 (Homo sapiens), O15379; 320,000 tested, 0.15% active; inhibition, % at 8.3 µM; in the data active means inhibition above about 26%, passing the limit was not always enough
Target sequence (O15379 whole entry, looked up): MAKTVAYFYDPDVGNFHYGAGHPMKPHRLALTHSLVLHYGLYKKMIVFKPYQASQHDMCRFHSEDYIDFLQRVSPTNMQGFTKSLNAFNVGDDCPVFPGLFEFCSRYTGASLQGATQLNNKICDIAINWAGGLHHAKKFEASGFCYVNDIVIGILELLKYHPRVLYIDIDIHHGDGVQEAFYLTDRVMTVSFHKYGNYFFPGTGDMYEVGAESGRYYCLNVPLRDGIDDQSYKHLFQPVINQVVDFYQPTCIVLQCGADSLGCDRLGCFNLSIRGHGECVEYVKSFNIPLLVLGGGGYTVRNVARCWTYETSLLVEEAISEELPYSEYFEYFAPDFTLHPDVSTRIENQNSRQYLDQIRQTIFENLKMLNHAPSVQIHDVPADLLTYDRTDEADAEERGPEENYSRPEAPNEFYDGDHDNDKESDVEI
IDE inh: human IDE inhibitors in live cells, primary screen, fluorescence polarization, HEK cells, FAbetaB substrate; FAbetaB cleavage; inhibition, % at 5.59 µM; 320,000 tested, 0.41% active;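 active means percent inhibition above the average of all tested compounds plus 3 SD, set per screening campaign, cut at about 16% in these data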;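 further: IDE supplied by intact live HEK cells; FP after avidin binding of uncleaved biotin substrate so inhibition keeps polarization high; 0% = DMSO wells and 100% = 60 µM reference IDE inhibitor Ii1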
LANA-H2A inh: blockers of LANA interaction with H2A/H2B – biochemical, FP readout, HTS, primary screen. Protein LANA1 (Human herpesvirus 8 type P (isolate GK18)), Q9QR71. cell-free LANA-H2A/H2B peptide, fluorescence polarization. inhibition, % (concentration not given with the values). 320,000 tested, 0.6% active. AID 2629, 2010; in the data active means inhibition mostly above about 10%, no sharp cut-off; inactive means mostly below about 6.7%
IDE act: human IDE activators in live cells, primary screen, fluorescence polarization, HEK cells, FAbeta-B substrate; Insulin-degrading enzyme (Homo sapiens), P14735; FAbeta-B cleavage; 0% vehicle, 100% cell-free pure enzyme wells; activation, % at 5.96 µM; 340,000 tested, 0.073% active; AID 493087, 2011;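 active means activation above the mean of all tested compounds plus 3 SD, set per screening campaign, cut at about 17% in these data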
SUMO Mot1 rescue: yeast Mot1-301 growth rescue at high temperature, primary screen, SUMOylation pathway inhibitor project, S. cerevisiae, ATP luminescence, 38.5C | S. cerevisiae Mot1-301 growth rescue; percent above DMSO median, 100 means doubled | growth rescue, % at 18.8 µM | 320,000 tested, 1% active | AID 2716, 2010;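 active means every valid replicate shows activation above 250% relative to neutral control wells; inactive means the rest, any valid replicate at or below 250%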;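 further: OY570 slx delta 5 strain wells were the positive control but not used for scaling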
IDE cell inh cf: human IDE inhibitors in live cells, confirmation, fluorescence polarization, HEK cells, FAbetaB substrate; inhibition, % at 5.59 µM; 1,200 tested, 51% active; shares compounds with IDE inh; FAbetaB cleavage;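 active means mean inhibition across triplicate wells above the cutoff set by the earlier primary insulin-degrading enzyme screen, cut at about 16% in these data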;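 further: 0% = DMSO wells and 100% = 60 µM reference IDE inhibitor Ii1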
HEK293 tox: cytotoxicity in HEK cells, cytotoxicity control for IDE inhibitor project, cell-based, luminescence. HEK293 cytotoxicity, ATP luminescence. inhibition, % at 5.59 µM. shares compounds with IDE inh. AID 449730, 2010. 1,200 tested, 28% active; in the data active means inhibition above about 22%;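 further: 0% = vehicle wells and 100% = reference cytotoxic drug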
Starred values were filed as active, the others as inactive; · = no result given.

SMILES	HDAC3 inh	IDE inh	LANA-H2A inh	IDE act	SUMO Mot1 rescue	IDE cell inh cf	HEK293 tox
O=C1/C(=C/c2ccc(O)c(O)c2)Oc2cc(O)ccc21	11	34*	-3	-47	0	75*	11
COc1ccc(CNc2ncc(-c3ccccc3)n2C)cc1	-4	0	-1	5	337	·	·
N=C1/C(=C\c2coc3ccccc3c2=O)C(=O)N=C2SC=CN12	5	48*	9	-70	-15	80*	9
O=C(NCCCNC(=O)c1cc(Cl)ccc1Cl)c1ccccn1	-4	6	7	3	-7	·	·
COc1cc(C2c3c(c(C)c(C)oc3=O)Oc3c(C)c(C)oc(=O)c32)ccc1OS(=O)(=O)c1ccc(C)cc1	7	-4	-1	3	-3	·	·
Fc1ccccc1Nc1nc(N2CCOCC2)nc(N2CCOCC2)n1	-5	·	-2	9	-2	·	·
Nc1nccc(SCc2ccc(Cl)cc2Cl)n1	·	·	·	2	·	·	·
CCOc1cc(C(=O)NC2CC(C)(C)NC(C)(C)C2)cc(OCC)c1OCC	-8	5	5	5	4	·	·
NC(=O)c1ccc(NC(=O)COc2coc(CN3CCc4ccccc4C3)cc2=O)cc1	-5	1	-2	6	-20	·	·
CS(=O)(=O)c1ccc(C(=O)NCC2(N3CCCCC3)CCCCC2)cc1	-2	16*	15	0	0	6	10
CCOC(=O)C1=C(COC(=O)c2cc(OC)c(OC)c(OC)c2)NC(=O)NC1C (stereo not given)	0	4	-6	1	-5	·	·
COc1cccc(NC(=O)c2ccc(NC(=O)C(C)(C)C)cc2)c1	5	1	0	-2	10	·	·
COc1cc(/C=C2/CCC/C(=C\c3cc(O)c(OC)c(Cl)c3)C2=O)cc(Cl)c1O	3	23*	8	-20	16	24*	87*
CC(=O)C1=C(C)NC(SCSc2ccccc2)=C(C#N)C1c1cccnc1 (stereo not given)	2	21*	0	·	-6	13	13
COc1ccc(/C=c2\s/c(=C/C(=O)c3ccc(C)cc3)[nH]c2=O)c(OC)c1	-2	88*	3	-67	9	112*	12
CN1C(=O)[C@H]2[C@@H](C3CC3)N3C(=O)CN(Cc4ccc(-c5ccccc5)cc4)C(=O)[C@@]3(C)[C@H]2C1=O	-5	1	-4	-1	10	·	·
CCOc1cc(/C=C/C(=O)c2ccc(OC)c(CN3CCOCC3)c2)cc(Br)c1O	12	94*	-10	-75	5	150*	22*
CCOc1cc(/C=C2\NC(=O)NC2=O)cc([N+](=O)[O-])c1O	·	5	2	-1	-2	·	·
COc1cc(/C=N\NC(=O)c2ccc(-c3ccccc3)cc2)cc(Br)c1O	·	21*	7	-10	-3	12	13
COc1cccc(NC(=O)N2CCN(c3ccc(C(F)(F)F)cn3)CC2)c1	-3	18*	-1	-7	3	8	26*
Cc1c(NC(=O)c2cc3c(s2)-c2ccccc2OC3)cccc1[N+](=O)[O-]	-1	27*	-2	-9	25	2	39*
CCC(C)(C)n1nnnc1C(c1ccc2ncccc2c1)N1CCN(c2nc3ccccc3s2)CC1 (stereo not given)	-1	18*	-2	-10	-13	11	26*
CC(C)(C)NC(=O)CSc1nc(-c2ccc(F)cc2)cs1	5	16*	5	5	-10	2	14
O=C1c2ccccc2-c2onc3ccc(NCc4ccco4)c1c23	3	20*	111*	-4	-18	91*	27*
COc1ccc2nc3sc(C(=O)NCCCN4CCc5ccccc5C4)cc3cc2c1	4	20*	-1	-8	50	3	11
SMILES	HDAC3 inh	IDE inh	LANA-H2A inh	IDE act	SUMO Mot1 rescue	IDE cell inh cf	HEK293 tox
Cn1cc(/C=C2/SC(=O)N(c3ccccc3)C2=O)c2ccccc21	6	-1	-2	0	27	·	·
CC1CCN(c2ccc3c(c2)S(=O)(=O)c2cccc(C(=O)NC[C@@H]4CCCO4)c2C3=O)CC1	4	22*	1	-8	-4	21*	26*
Cc1nn(CC(=O)OCC(=O)c2ccccc2)c(C)c1[N+](=O)[O-]	-2	0	-3	-2	-6	·	·
O=C(O)CCSc1ncnc2sc(-c3ccccc3)cc12	-4	1	-1	1	31	·	·
CN(C)c1cccc(C(=O)n2cc(C(=O)c3cc(F)ccc3O)cn2)c1	4	6	-6	0	232	·	·
C=CCN(c1ccccc1OC)S(=O)(=O)c1cccc(C(=O)OCC(=O)c2c(N)n(C)c(=O)n(C)c2=O)c1	·	·	·	0	·	·	·
O=S(=O)(NC1=NCCC1)c1cccc(NC(=S)NCCc2ccccc2)c1	4	22*	-4	-4	0	11	6
C=CCn1c(=O)/c(=C/c2ccc(O)cc2)s/c1=C(/C#N)c1nnc2n1CCCCC2	4	102*	-33	-111	-19	88*	13
Cc1ccc2c(CC(=O)NNC(=O)c3ccccc3O)coc2c1	-2	1	-9	6	16	·	·
CCN1C(c2ccccc2)=C(c2ccccc2)S/C1=C\C=C1/SC(=S)N(C)C1=O	0	2	0	-4	-32	·	·
CC1CCN(c2ccc3c(c2)S(=O)(=O)c2cccc(C(=O)NC4CC4)c2C3=O)CC1	8	18*	-6	-7	1	19*	16
C/C(O)=c1/c(=O)nc2cccc3c2=c1c1ccccc1c3=O	0	·	-12	5	-3	·	·
Cc1cccc(NC(=O)c2sc3nc(-c4ccccc4)cn3c2C)n1	1	17*	1	-11	11	11	29*
CC(=O)C1=C(O)C(=O)N(c2ccccn2)C1c1cccc(F)c1 (stereo not given)	5	6	5	1	2	·	·
C=CCC1(CC=C)CCCN1C(=O)c1cc(COc2ccc(C)nc2)on1	-6	2	2	3	2	·	·
CCCNC(=O)Cn1c(=O)/c(=C\c2ccc(-c3ccc([N+](=O)[O-])cc3)o2)s/c1=C\C(=O)C(C)(C)C	0	21*	-6	-1	-7	77*	18
Oc1ccccc1-c1nc(NCc2ccco2)c2ccccc2n1	3	3	-8	3	-9	·	·
Cc1cc(C)nc(NN2C(=O)/C(=C/c3ccc(O)cc3)SC2=S)n1	1	76*	1	-109	-9	148*	10
S=c1nccc(-c2cccs2)[nH]1	0	20*	-4	-16	3	4	12
